An excerpt weighted towards active compounds, which were near 2% of everything screened.
Rin1-Abl PPI inh: blocks binding of human Rin1 to Abl | TR-FRET Rin1/Abl binding, biochemical | P00519+Q13671 | inhibition, % at 7.35 µM | 360,000 compounds, 0.4% hits; in the data active = inhibition above about 5%, passing the limit was not always enough
LEDGF integ inh: blocks HIV-1 LEDGF/p75-dependent DNA integration. 370,000 compounds, 0.64% hits. inhibition, % at 3.7 µM. TR-FRET IN-LEDGF/p75 DNA integration, Eu/Cy5;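 active = inhibition above the screen-wide mean plus 3 SD, cut at about 13% in these data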;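 note: signal is the Cy5 over europium emission ratio at 671 and 618 nm; 0% = plate median of compound wells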
TCR-CD3 inh: inhibitors of human TCR-CD3 interaction; inhibition, % at 9.4 µM; 360,000 compounds, 0.37% hits; TAMRA-labeled TCR probe fluorescence, biochemical;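 note: recombinant mutant TCR 2C K166C tagged with TAMRA read by polarization; 0% = receptor in buffer alone and 100% = receptor with positive control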
UHRF1 binding: human UHRF1 methylated DNA binding inhibitors; Q96T88; UHRF1 binding to methylated oligo, TR-FRET; inhibition, % at 4.4 µM; 370,000 compounds, 0.75% hits; in the data active = inhibition above about 21%;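 note: UHRF1 SRA domain binding a hemimethylated CpG hairpin DNA probe; 0% = median of test compound wells and 100% = reference inhibitor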
Target sequence (Q96T88 whole entry, looked up, the tested form may be a part): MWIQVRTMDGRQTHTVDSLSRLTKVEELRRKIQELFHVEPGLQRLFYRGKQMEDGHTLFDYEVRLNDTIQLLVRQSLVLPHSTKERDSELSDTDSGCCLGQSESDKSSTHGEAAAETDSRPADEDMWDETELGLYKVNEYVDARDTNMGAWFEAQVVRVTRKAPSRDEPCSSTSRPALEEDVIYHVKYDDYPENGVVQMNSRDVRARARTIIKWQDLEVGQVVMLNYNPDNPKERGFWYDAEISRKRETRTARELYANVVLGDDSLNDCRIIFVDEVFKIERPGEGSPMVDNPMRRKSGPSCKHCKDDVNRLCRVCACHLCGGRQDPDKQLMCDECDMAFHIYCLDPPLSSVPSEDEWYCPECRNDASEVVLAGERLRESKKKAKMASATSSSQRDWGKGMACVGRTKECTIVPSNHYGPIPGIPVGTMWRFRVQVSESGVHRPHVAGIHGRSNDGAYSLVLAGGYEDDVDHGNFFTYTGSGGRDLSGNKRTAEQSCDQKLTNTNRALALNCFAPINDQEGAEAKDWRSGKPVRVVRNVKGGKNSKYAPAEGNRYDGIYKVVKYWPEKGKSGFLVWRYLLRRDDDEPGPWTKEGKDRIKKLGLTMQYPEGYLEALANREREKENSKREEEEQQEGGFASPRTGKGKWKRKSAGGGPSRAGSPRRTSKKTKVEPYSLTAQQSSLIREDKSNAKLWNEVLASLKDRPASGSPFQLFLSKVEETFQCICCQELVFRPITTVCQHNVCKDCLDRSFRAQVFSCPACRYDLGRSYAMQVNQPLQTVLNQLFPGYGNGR
MBD2 DNA inh: blocks human MBD2 binding to methylated DNA | Q9UBB5 | TR-FRET, MBD2 binding to methylated oligonucleotide | inhibition, % at 4.4 µM | 370,000 compounds, 0.31% hits; in the data active = inhibition above about 13%
Rin1-Abl confirm: confirmation of inhibitors of human Rin1-Abl interaction; inhibition, % at 7.35 µM; TR-FRET Rin1-Abl binding, purified proteins; shares compounds with Rin1-Abl PPI inh; AID 602124; 1,300 compounds, 49% hits; in the data active = inhibition above about 6.5%
GFP quencher: quenches GFP fluorescence, counter-screen for Rin1-Abl inhibitors | shares compounds with Rin1-Abl PPI inh | inhibitors/quenchers counterscreen | inhibition, % at 6.75 µM | 1,300 compounds, 8.5% hits; in the data active = inhibition above about 6.5%;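 note: ABL1-eGFP fusion protein alone without its partner RIN1-SBP; 0% = protein with vehicle and 100% = wells lacking protein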
BSA probe FL: counter-screen for TCR-CD3 interaction inhibitors: BSA probe. inhibition, % at 9.4 µM. shares compounds with TCR-CD3 inh. TAMRA-labeled BSA probe fluorescence counterscreen. 1,200 compounds, 10% hits. AID 652035; in the data active = inhibition above about 23%;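 note: 0% = buffer low control and 100% = reference high control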
TCR-CD3 conf: confirmation of human TCR-CD3 interaction inhibitors; TAMRA-labeled TCR probe fluorescence binding assay; inhibition, % at 9.4 µM; 1,200 compounds, 48% hits; shares compounds with TCR-CD3 inh; AID 652036
UHRF1 ctr MBD2: inhibits human UHRF1 binding to methylated oligonucleotide, MBD2 counter-screen; inhibition, % at 4.4 µM; TR-FRET; 1,000 compounds, 25% hits; shares compounds with MBD2 DNA inh; in the data active = inhibition above about 21%;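 note: UHRF1 SRA domain binding a labeled hemimethylated CpG hairpin DNA; 0% = vehicle only and 100% = reference inhibitor with vehicle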
MBD2 confirm: MBD2-DBD methyl-DNA binding inhibition, TR-FRET confirmation. AID 720531. inhibition, % at 4.4 µM. 1,000 compounds, 26% hits. shares compounds with MBD2 DNA inh. TR-FRET MBD2-DBD binding to methylated oligonucleotide; in the data active = inhibition above about 14%
IN multimer act: counter-screen for LEDGF/p75 integration inhibitors: HIV-1 integrase multimerization activators | 2,000 compounds, 17% hits | AID 1053131 | TR-FRET HIV-1 integrase multimerization, biochemical | shares compounds with LEDGF integ inh | activation, % at 7.7 µM; in the data active = activation above about 8.9%
TRFRET interf: TR-FRET optical interference, LEDGF/p75 integration counter-screen; shares compounds with LEDGF integ inh; TR-FRET optical interference counterscreen, HIV-1 IN multimerization; inhibition, % at 7.7 µM; 2,000 tested, under 10 active; AID 1053135;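 active = inhibition above the mean over all tested compounds plus 3 SD, which no compound reached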;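 note: 0% = integrase with antibodies and DMSO and 100% = antibodies without integrase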
IN-LEDGF confirm: confirmation of HIV-1 LEDGF/p75-dependent integration inhibitors. inhibition, % at 3.7 µM. 2,000 compounds, 36% hits. TR-FRET LEDGF/p75-dependent HIV-1 integration, biochemical. shares compounds with LEDGF integ inh. AID 1053136; in the data active = inhibition above about 14%
* = called active by the depositor; · = not tested or not shown. Cut-off read from the data, not from the text of the source, unless noted: active = inhibition above about 19%; inactive = the rest.

SMILES	Rin1-Abl PPI inh	LEDGF integ inh	TCR-CD3 inh	UHRF1 binding	MBD2 DNA inh	Rin1-Abl confirm	GFP quencher	BSA probe FL	TCR-CD3 conf	IN multimer act	TRFRET interf	IN-LEDGF confirm	others
Cc1cc(C(=O)N/N=C/c2ccc(O)c(O)c2O)c(C)n1-c1ccccc1	20.1*	5.6	30.2*	-4.7	-1.0	10.8*	7.8*	-17.8	28.9*	·	·	·
O=C(NCCCO)c1ccc2nc(-c3ccco3)c(-c3ccco3)nc2c1	11.2*	53.3*	9.2	17.3	-4.9	1.7	11.4*	·	·	50.1*	-177.6	70.2*
CN(C)S(=O)(=O)c1cccc(NC(=S)NNC(=O)c2cc3ccccc3cc2O)c1	3.7	-1.4	23.1*	-2.6	-3.1	·	·	-10.7	12.6	·	·	·
O=C(N/N=C/c1cc(Br)ccc1O)c1cccc(N2CCCC2=O)c1	-3.4	-4.2	29.5*	1.6	-1.9	·	·	-5.6	25.9*	·	·	·
COc1cc2cccc(OC)c(=O)c2c(OC)c1OC	1.6	2.8	6.2	-0.3	-0.4	·	·	·	·	·	·	·
CC(C)[C@H](NC(=O)C1CC1)C(=O)N1CCC[C@H]1C(=O)NCc1ccccc1	·	0.1	-0.7	-3.8	3.7	·	·	·	·	·	·	·
CCOC(=O)c1cc(S(=O)(=O)NC2CCCCC2)cn1C	3.3	1.2	30.0*	-0.2	0.9	·	·	-4.1	2.5	·	·	·
N#C/C(=C\c1cc(O)c(O)c(O)c1)C(N)=O	48.9*	67.9*	31.7*	46.9*	31.7*	48.9*	20.5*	-6.4	12.7	30.6*	-154.4	30.5*	UHRF1 ctr MBD2=3.3;MBD2 confirm=-10.8
COc1cc2ccccc2cc1C(=O)NNC(=O)c1ccccc1O	-4.6	-10.1	33.8*	-2.7	0.7	·	·	-6.0	25.4*	·	·	·
Cn1c(CNC(=O)CCNC(=O)c2ccc(F)c(F)c2)cc(=O)n(C)c1=O	1.1	3.9	1.8	6.6	-0.5	·	·	·	·	·	·	·
CCN=C1NC(CCc2ccccc2)C(C(=O)OC)=C(C)N1Cc1ccccc1C(F)(F)F (stereo not drawn)	·	5.6	6.2	0.5	0.7	·	·	·	·	·	·	·
Oc1ccc(-c2cn3c(n2)SCC3)cc1O	26.0*	52.1*	37.5*	3.6	3.8	20.5*	15.0*	-7.2	32.9*	72.4*	-257.7	58.5*
NC(=S)NNc1cccc2cccnc12	-1.9	11.3	19.1*	15.1	-0.1	·	·	-5.2	3.3	·	·	·
O=c1cc2c(=O)oc3cc(O)c(O)oc3c2c(O)c1O	56.2*	88.9*	25.6*	97.1*	95.0*	50.8*	34.3*	-18.7	19.1*	80.3*	-285.9	91.4*	UHRF1 ctr MBD2=92.2*;MBD2 confirm=109.2*
C=CCN(C)CC#Cc1ccc(OC)cc1	·	-4.0	·	1.7	6.4	·	·	·	·	·	·	·
C[C@@H]1O[C@@H](O[C@@H]2[C@@H](O)[C@H](OCCc3ccc(O)c(O)c3)O[C@H](CO)[C@H]2OC(=O)/C=C/c2ccc(O)c(O)c2)[C@H](O)[C@H](O)[C@H]1O	30.5*	86.5*	11.3	9.5	5.1	33.6*	2.5	·	·	36.6*	-184.5	88.4*
NS(=O)(=O)c1ccc(N=Nc2c[nH]c(=O)c(O)c2)cc1	17.6*	8.9	26.0*	-10.4	-20.2	13.8*	23.7*	14.3	36.3*	·	·	·
Cc1nc2ccc(NC(=O)c3ccc(F)cc3F)cc2c(=O)[nH]1	·	1.9	·	-1.4	-1.9	·	·	·	·	·	·	·
Cc1nc2ccccc2n1CC(=O)c1ccc(O)c(O)c1	32.6*	13.3	45.0*	12.8	8.9	21.4*	6.6*	-7.4	37.0*	·	·	·
CC(Nc1cccc2ccccc12)C(=O)N/N=C/c1ccccn1 (stereo not drawn)	11.2*	23.4*	-4.8	3.7	-3.9	-2.1	2.2	·	·	2.9	-14.7	-3.8
CCOC(=O)C1=C(C)N(C)C(=O)NC1c1cc2c(cc1[N+](=O)[O-])OCO2 (stereo not drawn)	8.7*	13.8*	10.7	8.1	4.7	7.4*	0.5	·	·	10.4*	-37.3	1.9
Cc1ccc(/C=C/C(=O)N2CCCN(C(=O)/C=C/c3ccc(C)cc3)CC2)cc1	-1.6	0.8	2.2	-0.9	1.4	·	·	·	·	·	·	·
O=C(Nc1c(-c2ccccc2)[nH][nH]c1=O)c1ccc2c(c1)OCO2	·	9.7	-2.1	5.1	2.0	·	·	·	·	·	·	·
Cc1ccc(-c2[nH]c3cc(C(=O)NCCCn4ccnc4)ccc3c(=O)c2O)cc1	18.7*	-0.7	41.0*	-7.6	-4.1	10.7*	11.2*	-4.6	49.3*	·	·	·
N#C/C(=C/c1ccc(F)cc1)c1nnc(NC(=O)c2ccccc2)s1	1.4	-1.3	-2.6	0.0	-2.1	·	·	·	·	·	·	·
SMILES	Rin1-Abl PPI inh	LEDGF integ inh	TCR-CD3 inh	UHRF1 binding	MBD2 DNA inh	Rin1-Abl confirm	GFP quencher	BSA probe FL	TCR-CD3 conf	IN multimer act	TRFRET interf	IN-LEDGF confirm	others
O=C(CSc1nnc(-c2cccs2)n1-c1ccccc1)N1CCCc2ccccc21	4.4	-4.0	7.1	-5.0	-0.3	·	·	·	·	·	·	·
CC1=C(C(=O)N(C(C)C)C(C)C)CC(CC(=O)NCCN2CCOCC2)C(=O)N1CCCN1CCCC1=O (stereo not drawn)	2.4	3.2	-1.5	7.4	2.0	·	·	·	·	·	·	·
C#CCOCCOCCOCCNc1nc(N2CCN(C(=O)[C@H](CCC(=O)O)n3cc([C@@H](N)CCCCN)nn3)CC2)nc(N2CCN(C(=O)[C@H](CCC(=O)O)n3cc([C@@H](N)CCCCN)nn3)CC2)n1	-3.0	0.9	-1.1	1.9	-1.4	·	·	·	·	·	·	·
Oc1ccc(/C=N/Nc2ncnc3c2ncn3Cc2ccccc2)cc1O	11.7*	17.9*	53.4*	4.0	8.2	10.7*	9.1*	-4.0	45.9*	57.2*	-205.2	66.0*
CCOC(=O)C1CCCN(Cc2c(F)cccc2Cl)C1 (stereo not drawn)	-0.2	-1.3	7.6	-0.7	-2.5	·	·	·	·	·	·	·
C[n+]1c(-c2ccccc2)cc2c(=Cc3ccccc3)c3ccccc3n21	12.7*	28.1*	-17.0	6.1	-10.3	-5.8	1.8	·	·	3.9	-14.3	45.3*
C=CCNC(=O)c1ccncc1	2.5	0.7	2.7	2.1	0.9	·	·	·	·	·	·	·
